In PMC7862700, “An all-to-all approach to the identification of sequence-specific readers for epigenetic DNA modifications on cytosine” one finds binding signal data, which are given here for one sequence.

Common to all, as to assay: DAPPL (digital affinity profiling via proximity ligation, sequencing); 10 mM Tris-HCl pH 7.5, 50 mM NaCl, 1 mM DTT, 4% glycerol, room temperature, 30 min; GST-TFs on glutathione beads, 16-mer random dsDNA library, 0.1% formaldehyde crosslink after washing; high values mean tight binding
One assay addresses T1, FLI1 (Homo sapiens, UniProt Q01543 1-452).
T1 sequence: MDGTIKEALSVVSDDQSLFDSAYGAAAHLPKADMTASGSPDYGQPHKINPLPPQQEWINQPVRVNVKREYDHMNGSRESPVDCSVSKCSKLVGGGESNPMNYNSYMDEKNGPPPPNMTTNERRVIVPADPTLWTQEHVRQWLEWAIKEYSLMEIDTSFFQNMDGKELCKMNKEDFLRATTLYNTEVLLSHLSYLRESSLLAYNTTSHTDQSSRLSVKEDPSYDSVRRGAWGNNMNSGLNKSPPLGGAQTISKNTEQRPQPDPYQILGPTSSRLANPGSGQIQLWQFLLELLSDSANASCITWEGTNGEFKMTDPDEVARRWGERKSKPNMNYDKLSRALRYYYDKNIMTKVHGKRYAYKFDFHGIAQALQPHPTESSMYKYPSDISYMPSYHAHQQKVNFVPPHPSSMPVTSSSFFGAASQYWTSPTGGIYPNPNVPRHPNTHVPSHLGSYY
The settings on record: protein: recombinant; tags: N-terminal GST; dsDNA, one strand shown. In outline:
(§1)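 Pools were built from human transcription factors expressed in yeast as GST fusions, captured on glutathione beads and DNA-barcoded, along with a tag-only sample. Incubation with 200 nmole of a 16-mer random double-stranded DNA library lasted 30 min at room temperature in Tris/NaCl/DTT/glycerol buffer, and was followed by washing, 0.1% formaldehyde crosslinking, proximity ligation, PCR amplification and Illumina NextSeq500 sequencing. Binding signal is the quotient of each hexamer's read frequency for a factor and its frequency for the tag-only sample.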

In another assay the target is T2, ELK1 (Homo sapiens, UniProt P19419 1-428).
T2 sequence: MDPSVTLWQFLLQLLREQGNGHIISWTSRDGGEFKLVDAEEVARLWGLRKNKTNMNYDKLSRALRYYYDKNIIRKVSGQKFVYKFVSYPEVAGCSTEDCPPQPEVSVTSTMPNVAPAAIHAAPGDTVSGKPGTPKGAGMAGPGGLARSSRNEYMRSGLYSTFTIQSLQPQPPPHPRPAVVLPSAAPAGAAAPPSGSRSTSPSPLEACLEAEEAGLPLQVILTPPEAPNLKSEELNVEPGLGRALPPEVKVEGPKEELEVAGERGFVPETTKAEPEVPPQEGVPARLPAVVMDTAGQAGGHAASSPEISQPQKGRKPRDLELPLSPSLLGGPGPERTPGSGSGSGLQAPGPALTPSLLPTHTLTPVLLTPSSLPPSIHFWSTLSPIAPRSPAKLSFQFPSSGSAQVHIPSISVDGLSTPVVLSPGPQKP
The note with it: protein: recombinant; tags: N-terminal GST; dsDNA, one strand shown. In outline: as §1

A further assay addresses T3, GABPA (Homo sapiens, UniProt Q06546 1-454).
T3 sequence: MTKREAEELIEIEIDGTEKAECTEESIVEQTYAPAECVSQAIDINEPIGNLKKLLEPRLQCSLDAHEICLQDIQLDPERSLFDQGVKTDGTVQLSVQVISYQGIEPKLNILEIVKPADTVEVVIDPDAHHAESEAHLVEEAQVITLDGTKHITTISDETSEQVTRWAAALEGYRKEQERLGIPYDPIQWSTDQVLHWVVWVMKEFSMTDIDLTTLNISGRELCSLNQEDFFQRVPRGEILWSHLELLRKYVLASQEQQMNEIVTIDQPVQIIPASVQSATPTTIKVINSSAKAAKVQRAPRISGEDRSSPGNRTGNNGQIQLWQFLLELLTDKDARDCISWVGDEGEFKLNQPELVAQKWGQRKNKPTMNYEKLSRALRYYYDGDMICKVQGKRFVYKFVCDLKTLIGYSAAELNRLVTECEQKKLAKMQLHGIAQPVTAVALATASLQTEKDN
The note with it: protein: recombinant; tags: N-terminal GST; dsDNA, one strand shown. In outline:
as §1

The target in another assay is T4, ERG (Homo sapiens, UniProt P11308 1-479).
T4 sequence: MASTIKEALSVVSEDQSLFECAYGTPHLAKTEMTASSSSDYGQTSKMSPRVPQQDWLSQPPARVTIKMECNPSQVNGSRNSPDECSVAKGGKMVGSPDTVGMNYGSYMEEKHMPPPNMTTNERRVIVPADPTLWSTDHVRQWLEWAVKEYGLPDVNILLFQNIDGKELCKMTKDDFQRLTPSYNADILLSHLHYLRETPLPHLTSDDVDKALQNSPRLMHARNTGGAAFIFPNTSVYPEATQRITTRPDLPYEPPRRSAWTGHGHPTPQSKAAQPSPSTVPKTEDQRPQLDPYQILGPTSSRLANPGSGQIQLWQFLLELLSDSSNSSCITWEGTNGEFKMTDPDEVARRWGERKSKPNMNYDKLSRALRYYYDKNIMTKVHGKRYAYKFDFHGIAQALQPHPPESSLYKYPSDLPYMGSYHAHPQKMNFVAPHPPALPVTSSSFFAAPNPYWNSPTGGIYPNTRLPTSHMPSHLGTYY
The note with it: protein: recombinant; tags: N-terminal GST; dsDNA, one strand shown. The essentials: as §1

A further assay deals with ELF1 (Homo sapiens, UniProt P32519 1-619). The note with it: protein: recombinant; tags: N-terminal GST; dsDNA, one strand shown. The essentials: as §1
Sequence of ELF1 (P32519 whole entry): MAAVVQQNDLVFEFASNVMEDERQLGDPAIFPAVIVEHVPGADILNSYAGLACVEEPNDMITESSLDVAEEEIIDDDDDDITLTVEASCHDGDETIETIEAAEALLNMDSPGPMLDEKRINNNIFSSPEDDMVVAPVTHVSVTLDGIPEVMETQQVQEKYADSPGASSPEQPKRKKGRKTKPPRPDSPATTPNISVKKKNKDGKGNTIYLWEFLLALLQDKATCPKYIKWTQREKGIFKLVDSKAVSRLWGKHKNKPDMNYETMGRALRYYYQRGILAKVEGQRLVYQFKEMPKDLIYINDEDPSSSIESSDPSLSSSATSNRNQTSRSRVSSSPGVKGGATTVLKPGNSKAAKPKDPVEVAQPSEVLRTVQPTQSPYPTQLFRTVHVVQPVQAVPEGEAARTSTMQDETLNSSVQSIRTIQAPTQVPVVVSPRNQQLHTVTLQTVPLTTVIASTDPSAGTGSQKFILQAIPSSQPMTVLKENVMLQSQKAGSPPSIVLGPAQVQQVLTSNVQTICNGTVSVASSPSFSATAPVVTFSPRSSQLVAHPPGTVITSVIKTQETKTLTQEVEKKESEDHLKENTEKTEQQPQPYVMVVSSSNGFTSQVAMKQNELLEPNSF
A further assay concerns the target T5, EHF (Homo sapiens, UniProt Q9NZC4 1-300).
T5 sequence: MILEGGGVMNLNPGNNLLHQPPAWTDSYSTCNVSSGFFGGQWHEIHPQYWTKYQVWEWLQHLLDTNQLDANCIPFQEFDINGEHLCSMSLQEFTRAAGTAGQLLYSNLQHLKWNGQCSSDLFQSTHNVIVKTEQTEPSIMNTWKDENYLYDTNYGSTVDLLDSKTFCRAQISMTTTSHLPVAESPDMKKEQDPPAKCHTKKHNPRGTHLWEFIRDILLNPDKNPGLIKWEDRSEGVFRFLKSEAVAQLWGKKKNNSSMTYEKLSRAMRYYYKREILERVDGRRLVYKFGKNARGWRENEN
The settings on record: protein: recombinant; tags: N-terminal GST; dsDNA, one strand shown. The essentials: as §1

In a further assay the target is SPI1 (Homo sapiens, UniProt P17947 1-270). The settings on record: protein: recombinant; tags: N-terminal GST; dsDNA, one strand shown. The essentials:
as §1

The next assay concerns the target SPIB (Homo sapiens, UniProt Q01892 1-262). The settings on record: protein: recombinant; tags: N-terminal GST; dsDNA, one strand shown. In outline: as §1
Another assay concerns the target T6, ELK3 (Homo sapiens, UniProt P41970 1-407).
T6 sequence: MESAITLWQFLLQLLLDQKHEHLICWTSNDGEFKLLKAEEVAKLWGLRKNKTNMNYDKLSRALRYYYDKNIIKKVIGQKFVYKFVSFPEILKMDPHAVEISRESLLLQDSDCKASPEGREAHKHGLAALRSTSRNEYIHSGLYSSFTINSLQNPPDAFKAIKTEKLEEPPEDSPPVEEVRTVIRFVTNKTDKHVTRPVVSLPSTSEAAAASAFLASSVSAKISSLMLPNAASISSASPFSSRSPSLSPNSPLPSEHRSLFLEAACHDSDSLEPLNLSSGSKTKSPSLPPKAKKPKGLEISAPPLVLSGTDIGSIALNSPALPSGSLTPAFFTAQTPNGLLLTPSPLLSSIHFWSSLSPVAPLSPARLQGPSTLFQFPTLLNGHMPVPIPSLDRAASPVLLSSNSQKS
The note with it: protein: recombinant; tags: N-terminal GST; dsDNA, one strand shown. In outline: as §1

The next assay concerns the target T7, FEV (Homo sapiens, UniProt Q99581 1-238).
T7 sequence: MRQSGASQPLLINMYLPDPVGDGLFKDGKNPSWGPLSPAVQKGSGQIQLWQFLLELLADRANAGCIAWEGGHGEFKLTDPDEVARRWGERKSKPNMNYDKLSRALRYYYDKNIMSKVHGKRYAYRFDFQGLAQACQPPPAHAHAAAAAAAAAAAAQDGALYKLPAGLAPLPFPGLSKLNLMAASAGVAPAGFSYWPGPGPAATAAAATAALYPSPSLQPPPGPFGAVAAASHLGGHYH
The settings on record: protein: recombinant; tags: N-terminal GST; dsDNA, one strand shown. The essentials:
as §1

The target of another assay is ETV5 (Homo sapiens, UniProt P41161 1-510). The settings on record: protein: recombinant; tags: N-terminal GST; dsDNA, one strand shown. The essentials:
as §1

The next assay has as its target HSF1 (Homo sapiens, UniProt Q00613 1-529). The note with it: protein: recombinant; tags: N-terminal GST; chain copies: 3; dsDNA, one strand shown. The essentials:
as §1

The next assay concerns the target T8, SPIC (Homo sapiens, UniProt Q8N5J4 1-248).
T8 sequence: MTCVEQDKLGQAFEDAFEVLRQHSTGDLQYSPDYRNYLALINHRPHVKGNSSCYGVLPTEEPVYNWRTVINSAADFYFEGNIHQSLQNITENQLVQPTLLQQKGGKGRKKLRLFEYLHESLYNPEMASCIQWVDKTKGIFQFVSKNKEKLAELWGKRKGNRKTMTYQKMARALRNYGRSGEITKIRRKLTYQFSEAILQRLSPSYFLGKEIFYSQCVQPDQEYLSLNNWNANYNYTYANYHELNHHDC
The note with it: protein: recombinant; tags: N-terminal GST; dsDNA, one strand shown. In outline: as §1

A further assay addresses ELF4 (Homo sapiens, UniProt Q99607 1-663). The note with it: protein: recombinant; tags: N-terminal GST; dsDNA, one strand shown. In outline: as §1
The next assay addresses T9, ELK4 (Homo sapiens, UniProt P28324-2 1-405).
T9 sequence: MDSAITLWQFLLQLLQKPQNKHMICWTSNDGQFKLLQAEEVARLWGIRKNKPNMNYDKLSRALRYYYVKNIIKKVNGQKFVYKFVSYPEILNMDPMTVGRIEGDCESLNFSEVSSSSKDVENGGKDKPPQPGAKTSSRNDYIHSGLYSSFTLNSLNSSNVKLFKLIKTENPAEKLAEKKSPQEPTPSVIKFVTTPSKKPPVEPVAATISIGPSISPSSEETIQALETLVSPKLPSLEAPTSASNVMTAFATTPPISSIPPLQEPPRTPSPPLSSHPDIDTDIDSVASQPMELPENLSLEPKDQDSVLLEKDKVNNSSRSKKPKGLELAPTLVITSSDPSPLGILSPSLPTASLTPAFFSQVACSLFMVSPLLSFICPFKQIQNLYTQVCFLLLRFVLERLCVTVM
The settings on record: protein: recombinant; tags: N-terminal GST; dsDNA, one strand shown. The essentials:
as §1

The next assay concerns the target T10, ETV2 (Homo sapiens, UniProt O00321 1-342).
T10 sequence: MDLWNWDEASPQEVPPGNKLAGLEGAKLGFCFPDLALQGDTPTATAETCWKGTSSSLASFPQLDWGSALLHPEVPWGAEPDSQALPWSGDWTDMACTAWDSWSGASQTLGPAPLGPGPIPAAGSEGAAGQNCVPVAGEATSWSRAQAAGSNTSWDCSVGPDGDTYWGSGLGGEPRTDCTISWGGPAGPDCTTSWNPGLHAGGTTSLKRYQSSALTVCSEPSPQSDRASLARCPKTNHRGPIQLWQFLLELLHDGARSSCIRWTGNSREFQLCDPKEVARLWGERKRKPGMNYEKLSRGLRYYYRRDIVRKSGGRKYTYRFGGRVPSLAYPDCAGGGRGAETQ
The note with it: protein: recombinant; tags: N-terminal GST; dsDNA, one strand shown. In outline:
as §1

In a further assay the target is T11, ELF3 (Homo sapiens, UniProt P78545 1-371).
T11 sequence: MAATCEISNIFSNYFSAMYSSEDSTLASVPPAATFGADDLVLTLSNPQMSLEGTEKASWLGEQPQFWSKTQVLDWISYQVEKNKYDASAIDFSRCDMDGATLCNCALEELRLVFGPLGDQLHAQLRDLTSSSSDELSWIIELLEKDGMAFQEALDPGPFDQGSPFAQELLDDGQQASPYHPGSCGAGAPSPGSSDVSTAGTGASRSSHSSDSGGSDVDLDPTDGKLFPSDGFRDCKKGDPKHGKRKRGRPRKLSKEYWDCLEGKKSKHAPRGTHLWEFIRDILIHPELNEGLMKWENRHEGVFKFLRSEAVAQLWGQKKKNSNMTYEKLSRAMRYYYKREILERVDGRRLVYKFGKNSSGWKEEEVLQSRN
The settings on record: protein: recombinant; tags: N-terminal GST; dsDNA, one strand shown. The essentials:
as §1

The target of another assay is CRX (Homo sapiens, UniProt O43186 1-299). The settings on record: protein: recombinant; tags: N-terminal GST; dsDNA, one strand shown. In outline:
as §1

The next assay concerns the target ETV1 (Homo sapiens, UniProt P50549 1-477). The settings on record: protein: recombinant; tags: N-terminal GST; dsDNA, one strand shown. In outline:
as §1

Sequence of SPIB (Q01892 whole entry): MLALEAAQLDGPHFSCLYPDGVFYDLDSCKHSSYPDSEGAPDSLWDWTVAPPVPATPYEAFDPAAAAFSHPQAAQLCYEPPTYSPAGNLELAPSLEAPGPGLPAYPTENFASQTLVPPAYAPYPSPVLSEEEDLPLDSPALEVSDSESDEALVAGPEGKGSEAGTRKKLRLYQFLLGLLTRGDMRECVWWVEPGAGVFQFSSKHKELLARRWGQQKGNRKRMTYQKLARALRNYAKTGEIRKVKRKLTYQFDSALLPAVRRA
Sequence of ETV5 (P41161 whole entry): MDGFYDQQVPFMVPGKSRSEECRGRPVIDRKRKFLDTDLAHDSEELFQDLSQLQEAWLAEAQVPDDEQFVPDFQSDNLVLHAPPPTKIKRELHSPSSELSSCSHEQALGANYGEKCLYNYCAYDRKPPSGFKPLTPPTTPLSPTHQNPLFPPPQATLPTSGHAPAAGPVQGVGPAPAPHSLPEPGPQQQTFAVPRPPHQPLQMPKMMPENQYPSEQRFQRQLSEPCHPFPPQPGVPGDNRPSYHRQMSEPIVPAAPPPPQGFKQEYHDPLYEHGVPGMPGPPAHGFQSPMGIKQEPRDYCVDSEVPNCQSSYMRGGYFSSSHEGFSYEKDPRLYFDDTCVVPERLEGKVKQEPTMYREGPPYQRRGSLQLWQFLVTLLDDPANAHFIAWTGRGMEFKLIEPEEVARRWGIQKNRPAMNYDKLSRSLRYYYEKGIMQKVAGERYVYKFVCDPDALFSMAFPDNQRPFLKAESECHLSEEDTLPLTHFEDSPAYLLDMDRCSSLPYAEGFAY
Sequence of ETV1 (P50549 whole entry): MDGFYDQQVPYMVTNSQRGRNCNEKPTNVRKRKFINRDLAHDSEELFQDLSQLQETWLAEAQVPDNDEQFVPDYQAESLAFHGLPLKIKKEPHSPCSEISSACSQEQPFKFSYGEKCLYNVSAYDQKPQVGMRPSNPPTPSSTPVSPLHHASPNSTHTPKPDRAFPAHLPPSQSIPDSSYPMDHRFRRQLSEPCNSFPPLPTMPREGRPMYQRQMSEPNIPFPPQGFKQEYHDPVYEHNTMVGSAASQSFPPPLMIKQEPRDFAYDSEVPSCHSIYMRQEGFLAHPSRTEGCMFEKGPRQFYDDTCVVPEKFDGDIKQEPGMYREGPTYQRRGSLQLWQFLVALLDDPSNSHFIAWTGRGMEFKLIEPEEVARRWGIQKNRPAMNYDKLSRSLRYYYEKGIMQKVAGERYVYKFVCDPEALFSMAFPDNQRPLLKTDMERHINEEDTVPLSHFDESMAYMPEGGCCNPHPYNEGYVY
Sequence of CRX (O43186 whole entry): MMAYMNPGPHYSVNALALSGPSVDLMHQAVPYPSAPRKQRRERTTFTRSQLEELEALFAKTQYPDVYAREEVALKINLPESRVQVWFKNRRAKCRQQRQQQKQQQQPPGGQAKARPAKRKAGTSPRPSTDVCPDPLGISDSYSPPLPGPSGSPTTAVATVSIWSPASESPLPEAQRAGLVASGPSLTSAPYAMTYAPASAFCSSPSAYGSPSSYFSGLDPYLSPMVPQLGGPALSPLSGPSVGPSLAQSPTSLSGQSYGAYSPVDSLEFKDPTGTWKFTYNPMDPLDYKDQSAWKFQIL
Sequence of ELF4 (Q99607 whole entry): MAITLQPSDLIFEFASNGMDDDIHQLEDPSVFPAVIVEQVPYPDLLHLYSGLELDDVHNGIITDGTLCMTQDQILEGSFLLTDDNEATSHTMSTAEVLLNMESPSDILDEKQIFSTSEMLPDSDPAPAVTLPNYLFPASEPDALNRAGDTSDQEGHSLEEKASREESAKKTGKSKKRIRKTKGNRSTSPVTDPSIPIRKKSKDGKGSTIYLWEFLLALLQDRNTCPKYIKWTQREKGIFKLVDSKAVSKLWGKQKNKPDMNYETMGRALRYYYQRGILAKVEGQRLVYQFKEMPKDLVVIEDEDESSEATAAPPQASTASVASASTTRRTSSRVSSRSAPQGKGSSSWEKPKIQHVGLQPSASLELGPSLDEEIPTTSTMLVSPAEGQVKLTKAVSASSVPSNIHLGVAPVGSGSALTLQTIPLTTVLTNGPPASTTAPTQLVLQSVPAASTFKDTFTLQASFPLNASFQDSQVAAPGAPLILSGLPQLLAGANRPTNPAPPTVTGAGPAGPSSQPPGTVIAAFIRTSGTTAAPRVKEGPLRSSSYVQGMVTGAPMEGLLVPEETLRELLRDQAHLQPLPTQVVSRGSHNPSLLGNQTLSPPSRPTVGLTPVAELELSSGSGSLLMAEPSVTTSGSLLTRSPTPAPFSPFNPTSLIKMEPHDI
Sequence of HSF1 (Q00613 whole entry): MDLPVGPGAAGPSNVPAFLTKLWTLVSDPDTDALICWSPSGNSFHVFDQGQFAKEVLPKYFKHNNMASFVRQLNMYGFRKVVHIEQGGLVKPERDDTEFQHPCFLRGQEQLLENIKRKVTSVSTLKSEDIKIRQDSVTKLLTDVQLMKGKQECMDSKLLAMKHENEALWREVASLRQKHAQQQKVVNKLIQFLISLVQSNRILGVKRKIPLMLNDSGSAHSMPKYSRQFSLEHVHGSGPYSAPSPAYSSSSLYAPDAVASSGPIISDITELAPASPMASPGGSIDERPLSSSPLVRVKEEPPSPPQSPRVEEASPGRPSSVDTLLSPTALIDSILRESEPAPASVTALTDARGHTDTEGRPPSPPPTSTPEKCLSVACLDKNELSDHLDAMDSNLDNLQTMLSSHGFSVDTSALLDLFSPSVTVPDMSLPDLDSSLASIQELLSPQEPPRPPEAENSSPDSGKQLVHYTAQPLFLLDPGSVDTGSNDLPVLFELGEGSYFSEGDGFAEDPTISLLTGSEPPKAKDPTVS

As for CCGCAC, the binding signal is 1.45 fold enrichment (6-mer frequency, TF over GST control) with FLI1; 1.45 fold enrichment (6-mer frequency, TF over GST control) with ELK1; 1.5 fold enrichment (6-mer frequency, TF over GST control) in the assay with GABPA; 1.42 fold enrichment (6-mer frequency, TF over GST control) with ERG; 1.55 fold enrichment (6-mer frequency, TF over GST control) with ELF1; 1.5 fold enrichment (6-mer frequency, TF over GST control) in the assay with EHF. Also, the binding signal is 1.52 fold enrichment (6-mer frequency, TF over GST control) with SPI1; 1.41 fold enrichment (6-mer frequency, TF over GST control) with SPIB; 1.52 fold enrichment (6-mer frequency, TF over GST control) in the assay with ELK3; 1.42 fold enrichment (6-mer frequency, TF over GST control) in the assay with FEV; 1.4 fold enrichment (6-mer frequency, TF over GST control) with ETV5; 1.13 fold enrichment (6-mer frequency, TF over GST control) in the assay with HSF1. Besides, the binding signal with SPIC was 1.27 fold enrichment (6-mer frequency, TF over GST control); with ELF4, 1.5 fold enrichment (6-mer frequency, TF over GST control); with ELK4, 1.3 fold enrichment (6-mer frequency, TF over GST control); in the assay with ETV2, 1.39 fold enrichment (6-mer frequency, TF over GST control); with ELF3, 1.39 fold enrichment (6-mer frequency, TF over GST control); with CRX it was 1.02 fold enrichment (6-mer frequency, TF over GST control). The binding signal with ETV1 was 1.47 fold enrichment (6-mer frequency, TF over GST control).
